Here are results for five compounds from PubChem BioAssay.

Experiment [1] can be described thus: growth inhibition of DIPG glioma cells, dose response, cell-based, SU-DIPG-XVII, MIPE5.0, CellTiter-Glo, qHTS (AID 1347060).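 On AC50: cells exposed to compound for 48 hours before viability readout.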 The following applies: SU-DIPG-XVII viability, CellTiter-Glo ATP luminescence. A general note: ATP-based viability assays read luminescence as a measure of living cells.
The nature of experiment [2]: growth inhibition of DIPG glioma cells, dose response, cell-based, JHH-DIPG-1, MIPE4.0, CellTiter-Glo, qHTS (AID 1347062; cut-off not given, nearly all actives have AC50 up to about 27 µM;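 on AC50: cells exposed to compound for two days before readout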). The following applies: JHH-DIPG-1 viability, CellTiter-Glo ATP luminescence.
Experiment [3] is described as follows: growth inhibition of DIPG glioma cells, dose response, cell-based, SU-DIPG-IV, MIPE4.0, CellTiter-Glo, qHTS (AID 1347063; cut-off not given, nearly all actives have AC50 up to about 30 µM;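 further: compound exposure lasted 48 hours before the viability readout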). The following applies: SU-DIPG-IV viability, CellTiter-Glo ATP luminescence.
Experiment [4] in a line: growth inhibition of DIPG glioma cells, dose response, cell-based, SU-DIPG-XIII, MIPE5.0, CellTiter-Glo, qHTS (AID 1347064; cut-off not given, nearly all actives have AC50 up to about 23 µM;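 on AC50: cells exposed to compound for 48 hours before the viability read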). The following applies: SU-DIPG-XIII viability, CellTiter-Glo ATP luminescence.
The nature of experiment [5]: viability loss in pontine glioma line – cell-based, SU-DIPG-XXV, MIPE5.0, CellTiter-Glo, qHTS, dose response (AID 1347065).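 Further: cells exposed to compound for 48 hours before ATP readout.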 The conditions noted are these: CellTiter-Glo ATP luminescence.
The nature of experiment [6]: SU-DIPG-VI glioma cell viability, MIPE4.0 library, CellTiter-Glo luminescence, qHTS (AID 1347066; cut-off not given, nearly all actives have AC50 up to about 30 µM;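 further: cells exposed to compound for 48 hours before readout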). The following applies: CellTiter-Glo ATP luminescence.
Experiment [7] is described as follows: JHH-DIPG-1 glioma cell viability, MIPE5.0 library, CellTiter-Glo luminescence, qHTS (AID 1347067).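 Further: cells exposed to compound for 48 hours before readout.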 The conditions noted are these: JHH-DIPG-1 glioma viability, CellTiter-Glo ATP luminescence.
Experiment [8] can be described thus: SU-DIPG-XXV glioma cell viability, MIPE5.0 library, qHTS (AID 1347068; cut-off not given, nearly all actives have IC50 up to about 30 µM;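 on IC50: cells exposed to compound for 48 hours before viability readout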). Background: qHTS replaces the single test concentration by a dilution series.
Experiment [9] in a line: modifiers of HSF1 nuclear foci, imaging, Selleck Cancer Library (AID 1347162; in the data active means plate-normalised HSF1 focus index below about 0.46). The following applies: human cells, at 10 µM; SSMD: measured here: HSF1 foci SSMD mean; cell count: measured here: cell number; plate-normalised HSF1 focus index: stronger effect = lower value.
Experiment [10] is described as follows: LFS_MB_P medulloblastoma growth inhibition, cell-based, chromothripsis tumors, cisplatin or BGB combos (AID 1671449; in the data active means inhibition above about 80%;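 further: cells exposed for 96 hours; 0% = vehicle DMSO and 100% = killing by high DMSO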). The following applies: LFS_MB_P medulloblastoma cells.
The nature of experiment [11]: HDN33 neuroblastoma growth inhibition, cell-based, chromothripsis tumors, cisplatin or BGB combos (AID 1671450; in the data active means inhibition above about 80%;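 further: cells exposed to compound for four days; 0% = vehicle DMSO and 100% = cell killing by high DMSO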). The following applies: HDN33 neuroblastoma cells, stronger effect = higher value.
Experiment [12] is described as follows: ICB984 medulloblastoma cell growth inhibition, synergistic combos for chromothripsis tumors, cisplatin or BGB combos (AID 1671451; call rule not given here;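 further: cells exposed for 96 hours before readout; 0% = vehicle DMSO and 100% = killing by high DMSO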). The conditions noted are these: ICB984 medulloblastoma cells, drug combinations, stronger effect = higher value.
Experiment [13] in a line: HTB85 osteosarcoma cell growth inhibition, synergistic combos for chromothripsis tumors, BGB or cisplatin IC20 combos (AID 1671453; in the data active means inhibition above about 80%;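 further: cells exposed for 96 hours before readout; 0% = vehicle DMSO and 100% = high DMSO killing control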). The conditions noted are these: HTB85 osteosarcoma cells, drug combinations, stronger effect = higher value.
A short description of experiment [14]: MDA-MB-436 breast carcinoma cell growth inhibition, synergistic combos for chromothripsis tumors, BGB or cisplatin combos (AID 1671458; call rule not given here;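 further: cells exposed for 96 hours; 0% = vehicle DMSO and 100% = killing by high DMSO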). The conditions noted are these: MDA-MB-436 breast carcinoma growth inhibition, drug combinations, stronger effect = higher value.
Experiment [15] in a line: growth inhibition of BT084 medulloblastoma cells, cell-based, ICGC_MB145, cisplatin and BGB IC40 combos (AID 1671461; in the data active means inhibition above about 80%;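 further: cells exposed to drugs for 96 hours; 0% = vehicle DMSO and 100% = high DMSO full killing control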). The following applies: drug combinations, stronger effect = higher value.
Experiment [16] in a line: growth inhibition of RCMB18 medulloblastoma cells, cell-based, cisplatin and BGB IC40 combos (AID 1671462; in the data active means inhibition above about 80%;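 further: cells exposed to compound for four days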). The following applies: stronger effect = higher value.
The nature of experiment [17]: sensitizers of A549 cells to miR-34 induction, primary screen, imaging, A549 dox-inducible miR-34, nuclei and caspase counts (AID 1347080;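 active means compounds whose cell count with miR-34 switched on is under 0.7 times the count with it off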). The following applies: A549 miR-34 inducible, Hoechst nuclei count, 48 h.

Several values for one entry are separate records, joined by “and”; a condition that tells them apart may be missing. Equal entries are not always repeated. Inconclusive results are not listed. Some compounds were tested as several samples or in several runs, with calls that do not always agree. Activity calls are given as the source filed them. Unless noted, cut-off not given; nearly all actives show AC50 up to about 26 µM.

With `Cc1c(CCOc2ccc(C(=O)O)cc2)c2cc(Cl)ccc2n1C(c1ccccc1)c1ccccc1`, the result in experiment [1], in [2], in experiment [3], in experiment [4], in experiment [5] and in [6] was inactive. For the same compound, the outcome in experiment [7] and in experiment [8] was inactive. This compound returned an SSMD in experiment [9] of 2.36. This compound yielded a cell count in experiment [9] of 6680. In addition, the plate-normalised HSF1 focus index in [9] is 1.14 (inactive).
In general, AC50 refers to the midpoint of the concentration-response curve, whichever way the signal moves. The term inhibition denotes the relative decrease from the control value, in per cent. On to `Cc1[nH]c2ccccc2c1CCNCc1ccc(/C=C/C(=O)NO)cc1`, for which the AC50 in experiment [1] was 1.18 µM (active); in experiment [2] it was 0.132 µM (active); in experiment [3], 0.332 µM (active); in experiment [4] it was 0.166 µM (active); in experiment [5], 0.148 µM (active); in experiment [7], 0.166 µM (active). The SSMD in experiment [9] is -3.12. In addition, the cell count in experiment [9] came to 7220. In addition, in experiment [9], the plate-normalised HSF1 focus index is 0.803 (inactive). Besides, the inhibition in [10] (at 0.5 µM, stronger effect = higher value) was 42% (inactive) and 87.2% (active); in [10] (measured here: combination with BGB IC20, at 0.005 µM), -5.26% and -19.1%; in experiment [10] (measured here: combination with BGB IC40, at 0.005 µM) it was -17.3% and -29%; in [10] (measured here: combination with BGB IC40, at 0.05 µM), -6.97% and -48.6%; in experiment [10] (measured here: combination with cisplatin, at 0.5 µM, stronger effect = higher value), 84.3% and 119%; in [10] (measured here: combination with cisplatin, at 5 µM, stronger effect = higher value), 120% and 116%. The inhibition is 99.9% and 99.7% in [11] (BGB combo, at 5 µM); 99.7% (active) and 60.8% (inactive) in experiment [11] (at 0.5 µM); 99.9% and 100% in experiment [11] (cisplatin combo, at 5 µM); 99.5% and 57.1% in [11] (measured here: with BGB IC20 combination, at 0.5 µM); 99.8% and 58.2% in experiment [11] (measured here: with cisplatin IC20 combination, at 0.5 µM); 99.9% in experiment [11] (single agent, at 5 µM). For the same compound, the inhibition in experiment [12] (BGB IC20 combo, at 0.005 µM) is 86.9% and 15.5%; in [12] (BGB IC40 combo, at 0.005 µM), 98.3% and 28.4%; in experiment [12] (BGB IC40 combo, at 0.05 µM) it was 99.9% and 97.7%; in [12] (at 0.5 µM) it was -9.68% (inactive) and -7.76% (inactive); in experiment [12] (cisplatin combo, at 0.05 µM), 99.9% and 97.7%; in experiment [12] (cisplatin combo, at 0.5 µM) it was -13.7% and 4.07%. Besides, the inhibition in experiment [12] (cisplatin combo, at 5 µM) was 25.1% and -22.1%; in [12] (measured here: 5 uM single agent, at 5 µM), 26.1% and 8.36%; in [13] (at 0.5 µM), 99.9% (active) and 73.4% (inactive); in [13] (measured here: with BGB IC20, at 0.5 µM) it was 100% and 62.5%; in experiment [13] (measured here: with BGB IC20, at 5 µM), 99.9% and 99.8%; in experiment [13] (measured here: with cisplatin IC20, at 0.5 µM), 100% and 90.3%. Besides, the inhibition is 100% in [13] (measured here: with cisplatin IC20, at 5 µM); 99.9% and 100% in experiment [13] (single agent, at 5 µM); 68.6% (inactive) and 35.2% (inactive) in experiment [14] (at 0.5 µM); 60.4% and 26.7% in experiment [14] (measured here: BGB combination, at 0.5 µM); 70.3% and 56.2% in [14] (measured here: BGB combination, at 5 µM); 66.3% and 33.8% in experiment [14] (measured here: cisplatin combination, at 0.5 µM). Further, the inhibition is 80.8% and 74.3% in experiment [14] (measured here: cisplatin combination, at 5 µM); 90.4% (active) and 65.9% (inactive) in [15] (at 0.5 µM); 101% and 78.2% in experiment [15] (cisplatin combination, at 0.5 µM); 102% and 105% in [15] (cisplatin combination, at 5 µM); 52.7% and 3.36% in experiment [15] (measured here: BGB IC40 combination 0.05 uM, at 0.05 µM); 109% and 106% in [15] (single agent, at 5 µM). Further, the inhibition in experiment [16] (at 0.5 µM) was 91% (active) and 38.1% (inactive); in [16] (cisplatin combo, at 5 µM), 99% and 97.8%; in [16] (measured here: BGB IC40 combination, at 0.05 µM), 28.7% and -11.4%; in experiment [16] (measured here: combination with cisplatin, at 0.5 µM), 95.9% and 50.4%; in experiment [16] (single agent, at 5 µM) it was 97.1% and 93.2%.
The term IC50 denotes the concentration that gives 50% inhibition. As for `Oc1ccc(-c2ccc(-c3cc(Nc4cccc(CNC5CC5)c4)n[nH]3)cc2)c(O)c1`, the AC50 was 6.61 µM (active) in [1]; 1.66 µM (active) in experiment [2]; 4.69 µM (active) in [3]; 13.2 µM (active) in experiment [4]; 7.42 µM (active) in experiment [5]; 16.6 µM (active) in [6]. The 50% inhibitory concentration (IC50) in experiment [8] was 26.3 µM (active).
As for `COc1ccc(/C=C\c2cc(OC)c(OC)c(OC)c2)cc1O`, the AC50 in experiment [1] was 0.00662 µM (active); in [2], 0.00833 µM (active); in experiment [4], 0.0186 µM (active); in [5] it was 0.0105 µM (active); in [7] it was 0.0105 µM (active). In experiment [3], the outcome was inactive. Further, the IC50 in experiment [8] was 0.0148 µM (active). Further, the fold change in [17] (stronger effect = lower value, cell number ratio, induced over uninduced) is 1.24 (inactive); in experiment [17] (measured here: relative caspase fold change +Dox/-Dox), 0.571. In addition, the cell count in experiment [17] (measured here: total cells with miR-34 induction, stronger effect = lower value) was 1250; in experiment [17] (measured here: total cells without miR-34 induction), 1010; in [9] it was 6590. In experiment [9], this compound returned an SSMD of 0.749. The plate-normalised HSF1 focus index in experiment [9] is 1.05 (inactive).
`Cc1[nH]c(/C=C2\C(=O)Nc3ccc(S(=O)(=O)N(C)c4cccc(Cl)c4)cc32)c(C)c1C(=O)N1CCN(C)CC1`: the AC50 in experiment [1] is 9.34 µM (active); in experiment [2], 20.9 µM (active); in experiment [3], 23.5 µM (active); in experiment [4] it was 7.42 µM (active); in experiment [5], 7.42 µM (active); in experiment [6], 11.8 µM (active). Also, the AC50 in [7] was 8.33 µM (active). The compound further came in with an SSMD in experiment [9] of 1.63. In [9], this compound came in with a cell count of 7040. Moreover, in experiment [9], the plate-normalised HSF1 focus index is 1.1 (inactive).
